In all, about 270,000 compounds went through this assay and about 5,800 (2.1%) were called active. Another 16% or so got no clear call; they are omitted. This is one part of a sample in which actives are shown more often than they occur. The calls are words filed in the database; no cut-off is given here.
Target: Microtubule-associated protein tau (Homo sapiens) (UniProt P10636)
Test: qHTS for Inhibitors of Tau Fibril Formation, Thioflavin T Binding. [Related pubchem assays: 596 ]

Chain of Microtubule-associated protein tau (Homo sapiens) (P10636 whole entry): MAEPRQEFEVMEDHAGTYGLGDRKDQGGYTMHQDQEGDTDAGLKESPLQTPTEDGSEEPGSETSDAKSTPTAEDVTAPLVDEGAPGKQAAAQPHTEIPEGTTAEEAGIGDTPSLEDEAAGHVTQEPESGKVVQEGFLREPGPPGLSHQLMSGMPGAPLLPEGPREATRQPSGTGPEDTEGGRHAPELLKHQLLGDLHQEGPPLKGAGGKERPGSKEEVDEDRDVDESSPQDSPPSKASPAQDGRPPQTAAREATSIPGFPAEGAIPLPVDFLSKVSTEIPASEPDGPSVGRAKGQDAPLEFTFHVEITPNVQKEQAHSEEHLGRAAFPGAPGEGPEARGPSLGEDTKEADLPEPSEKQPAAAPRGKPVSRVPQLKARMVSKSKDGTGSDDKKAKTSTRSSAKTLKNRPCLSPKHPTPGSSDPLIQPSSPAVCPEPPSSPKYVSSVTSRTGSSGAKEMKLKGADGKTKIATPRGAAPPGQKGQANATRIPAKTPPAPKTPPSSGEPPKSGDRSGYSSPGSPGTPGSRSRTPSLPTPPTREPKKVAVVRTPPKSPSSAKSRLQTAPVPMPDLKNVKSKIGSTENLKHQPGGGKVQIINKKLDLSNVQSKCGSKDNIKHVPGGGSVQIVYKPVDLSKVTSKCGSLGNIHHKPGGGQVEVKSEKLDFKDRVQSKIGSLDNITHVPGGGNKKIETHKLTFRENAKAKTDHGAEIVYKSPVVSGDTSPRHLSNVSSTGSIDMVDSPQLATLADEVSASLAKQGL

Cl[Te]1(Cl)OCCO1 was tested. Which Potency did it give?
Its Potency is 5.62 µM (active).

— ChEMBL document CHEMBL1201862, “PubChem BioAssay data set” (2004)
